Source: PubChem BioAssay
Hits are enriched below; roughly 0.35% of the tested compounds scored in any of these assays.
PDI turbidity: inhibitors of human PDI, primary screen, biochemical, turbidity, single point, plate reader; Protein disulfide-isomerase (Homo sapiens), P07237; PDI insulin aggregation turbidity, A650, 90 min; inhibition, % at 10 µM; 350,000 tested, 0.052% active; AID 588391, 2011;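 active means mean inhibition across replicates of 30% or more, whatever share of single replicates reach that level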
PvdQ inh: P. aeruginosa PvdQ acylase inhibitors, primary screen, biochemical, fluorescence, plate reader and imaging, single point; 340,000 tested, 0.063% active; AID 488965, 2010; purified PvdQ acylase; PvdQ acylase [Pseudomonas aeruginosa LESB58]; inhibition, % at 10 µM; in the data active means inhibition above about 30%, passing the limit was not always enough;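 further: 0% = vehicle neutral wells and 100% = reference inhibitor wells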
ERAP1 inh: human ERAP1 aminopeptidase inhibitors, primary screen, biochemical, single point, plate reader | Endoplasmic reticulum aminopeptidase 1 (Homo sapiens), Q9NZ08 | recombinant ERAP1, Leu-AMC fluorescence, 60 min | inhibition, % at 10.7 µM | 340,000 tested, 0.15% active | AID 652197, 2013;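 active means mean replicate inhibition of at least 30%, or all replicates individually reaching that 30% level; inactive means mean below 30% and not every replicate reaching it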;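 further: 0% = neutral control wells and 100% = L-leucinethiol positive control wells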
ERp5 inh: inhibitors of ERp5-driven insulin aggregation, primary screen, biochemical, turbidity, absorbance 650 nm, single point. 350,000 tested, 0.05% active. inhibition, % at 9.99 µM. AID 651711, 2012. Protein disulfide-isomerase A6 (Homo sapiens), Q15084. 90 min;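 active means mean replicate inhibition above about 25%, with every replicate also reaching it, limit read from the data, passing the limit was not always enough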
Target sequence (Q15084 whole entry, looked up): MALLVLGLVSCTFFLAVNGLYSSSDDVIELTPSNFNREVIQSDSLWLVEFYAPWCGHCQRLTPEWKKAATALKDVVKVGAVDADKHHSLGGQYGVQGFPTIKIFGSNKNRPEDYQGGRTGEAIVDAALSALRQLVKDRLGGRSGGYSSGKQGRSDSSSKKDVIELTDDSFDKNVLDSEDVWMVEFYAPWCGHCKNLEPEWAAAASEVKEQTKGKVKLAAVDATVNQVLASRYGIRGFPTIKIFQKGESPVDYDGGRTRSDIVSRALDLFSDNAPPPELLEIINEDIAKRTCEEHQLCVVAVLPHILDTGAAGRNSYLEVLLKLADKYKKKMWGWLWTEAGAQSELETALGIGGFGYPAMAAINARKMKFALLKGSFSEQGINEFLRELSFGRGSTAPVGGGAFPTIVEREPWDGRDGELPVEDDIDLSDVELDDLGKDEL
Rtt109 HAT inh: inhibitors of C. albicans Rtt109/Vps75 HAT, primary screen, biochemical, ThioGlo CoA-SH fluorescence, plate reader. purified Rtt109/Vps75, 4 h. inhibition, % at 34.9 µM. 330,000 tested, 0.16% active;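 active means inhibition of at least 50% in every replicate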
Numbers without * were called inactive; · = no result shown.

SMILES | PDI turbidity | PvdQ inh | ERAP1 inh | ERp5 inh | Rtt109 HAT inh
N#Cc1cc([N+](=O)[O-])ccc1N1CCCC1 | 0 | 89* | 5 | 1 | 7
CC(=O)c1ccc(OCc2cc(C(=O)N3CCCCC3c3cccnc3)no2)cc1 (centres undefined) | 33* | -11 | 1 | 10 | -13
CCOC(=O)c1ccc(N2N=C(C)/C(=C/C=C/c3ccco3)C2=O)cc1 | -8 | -10 | · | · | 8
O=C(O)CCc1ccc(-c2cccs2)o1 | -15 | 2 | · | · | 53*
COc1ccc(C2NC(=O)C(C#N)=C(S)N2c2ccccc2)cc1OC (centres undefined) | 2 | -5 | 5 | 1 | -6
O=C(Nc1ccc(C(F)(F)F)cc1)N[C@@H]1CC[C@@H](CCn2cc(C3(O)CCCC3)nn2)O[C@@H]1CO | · | · | -1 | -1 | ·
COc1ccc(NC(=O)N2C[C@H](O)COC[C@H]3O[C@H](CC(=O)N4CCOCC4)CC[C@@H]32)cc1 | · | · | -1 | 4 | ·
Cc1c(O)ccc2c(CN3CCN(CCO)CC3)cc(=O)oc12 | 53* | -3 | · | · | 4
CC(C)CNC1CS(=O)(=O)CC1O (centres undefined) | 2 | 3 | -2 | 0 | -9
C[C@@H]1CN([C@H](C)CO)C(=O)Cc2cc(NC(=O)c3ccncc3)ccc2O[C@H]1CN(C)CC1CC1 | · | · | 0 | -3 | ·
CCOC(=O)C1CCN(c2c(NCCCN(C)C3CCCCC3)c(=O)c2=O)CC1 | 34* | -2 | 1 | -1 | 0
CN1CCN(C(c2ccccn2)c2cc(Cl)c3cccnc3c2O)CC1 (centres undefined) | -2 | -10 | 5 | -8 | 56*
O=c1c2c([N+](=O)[O-])cc([N+](=O)[O-])cc2sn1Cc1ccccc1 | 10 | -12 | 88* | 4 | -2
O=C(CCCSc1nc2ccccc2[nH]1)NC1CCCCC1 | -9 | 11 | 0 | 1 | 56*
Cc1ccc(C)c(NC(=O)c2cc[n+](C)cc2)c1 | -2 | -1 | 87* | 7 | -3
O=C(C1=C[C@H](C2CC2)C[C@H](OCc2ccc(CO)cc2)O1)N1CCCCCCC1 | · | · | 3 | 4 | ·
N#Cc1ccc(-c2ccc([C@H]3[C@H](CO)N4C(=O)CN(C(=O)C5CCCC5)C[C@@H]34)cc2)cc1 | · | · | -1 | -6 | ·
C/C=C/c1ccc([C@H]2[C@@H](CO)N(C(=O)CC)[C@@H]2CNCC2CCCCC2)cc1 | · | · | -30 | -2 | ·
O=C(C[C@H]1CC[C@@H](NC(=O)c2ccccc2)[C@@H](CO)O1)Nc1ccc(-c2ccccc2)cc1 | · | · | -2 | 1 | ·
O=C(NCc1ccco1)c1ccc2[nH]c(=O)c(=O)[nH]c2c1 | -4 | -9 | 2 | 1 | -2
C[C@@H]1CN([C@H](C)CO)C(=O)c2cc(C3=CCCC3)cnc2O[C@@H]1CN(C)C(=O)C1CCOCC1 | · | · | 5 | 9 | ·
O=C1COc2ccc(C(=O)NCc3ccco3)cc2N1 | 0 | 6 | -1 | 2 | 67*
COc1ccc(C2=CC(=O)C=CC2=O)cc1 | · | -41 | · | · | 104*
COc1ccc(Cl)cc1-c1nc(SCC(=O)NC2CCCC2)n[nH]1 | -10 | -2 | -2 | -3 | 2
O=CC1=C(c2ccccc2)Oc2ccccc2O1 | -2 | 82* | -2 | 1 | 7
SMILES | PDI turbidity | PvdQ inh | ERAP1 inh | ERp5 inh | Rtt109 HAT inh
C[C@@H]1CCCCO[C@@H](CN(C)C(=O)Nc2ccccc2)[C@@H](C)CN([C@H](C)CO)C(=O)c2cc(NC(=O)Nc3ccccc3)ccc2O1 | · | · | 2 | -2 | ·
CC(C)Sc1nnc([C@H](Cc2c[nH]c3ccccc23)NC(=O)OC(C)(C)C)o1 | 44* | -13 | · | · | 9
CCS(=O)(=O)Nc1ccc2c(c1)C(=O)N(C)C[C@H](OC)[C@@H](C)CN(C(=O)NC(C)C)[C@H](C)CO2 | · | · | -3 | -2 | ·
CO[C@H]1CN(C)C(=O)c2ccc(NC(C)=O)cc2OC[C@@H](C)N(C(=O)C2CCC2)C[C@@H]1C | · | · | 3 | -5 | ·
Cc1[nH]c2ccccc2c1C1=CC(=O)C=CC1=O | 11 | -12 | 78* | -2 | 8
Cc1noc(C)c1NC(=O)Nc1cccc2c1O[C@H](CN(C)S(=O)(=O)c1ccc(Cl)cc1)[C@@H](C)CN([C@H](C)CO)C2=O | · | · | -2 | 26* | ·
CCOC(=O)c1c(CN2CCN(CCO)CC2)n(-c2ccccc2)c2cc(Br)c(O)cc12 | 58* | -12 | 1 | -4 | 9
Cc1ccc(/C=C2/SC(=Nc3ccc(F)cc3)NC2=O)s1 | -4 | -12 | 82* | 6 | -20
CO[C@@H]1CC[C@H]2CCN(C)C(=O)C[C@@H](c3ccccc3)CN(C)C(=O)c3cc(C#N)ccc3OC[C@H]1O2 | · | · | 0 | -1 | ·
CC(C)c1ccc(N2C(=O)C(Cl)=C(N3CCOCC3)C2=O)cc1 | 7 | 7 | 3 | -4 | 12
O=C(NNc1nc2c(F)cccc2s1)C1=COCCO1 | 0 | -20 | 2 | 1 | 0
CCOC(=O)Cn1c(COc2ccccc2OC)[n+](C)c2ccccc21 | -4 | · | -3 | 2 | ·
O=C(C[C@H]1CC[C@@H]2[C@H](COC[C@@H](O)CN2Cc2ccccc2)O1)N[C@H]1CCN(Cc2ccccc2)C1 | · | · | 2 | 4 | ·
Cc1ccc(N=C2NC(=O)/C(=C\c3cccs3)S2)cc1C | 4 | -21 | 2 | 3 | -1
O=C1CC(=O)N(Cc2ccco2)C(=S)N1 | 4 | -10 | · | · | 76*
O=C(c1ccccn1)N1CC(=O)N2[C@H](C1)[C@@H](c1ccc(-c3cccc(F)c3)cc1)[C@@H]2CO | · | · | -2 | -10 | ·
Cc1cc(CN2C(=O)c3ccccc3C2=O)no1 | -9 | 6 | · | · | 57*
Cc1ccc(C(=O)NCC(=O)OCCOc2cccc(Cl)c2)cc1 | 6 | -6 | 2 | 8 | 3
O=C1C=C(c2cc(F)ccc2F)C[C@@H](c2ccc(F)cc2)C1 | -4 | 64* | 1 | 1 | 2
CCC[N+]1(CC#CC2(O)CCCCC2)CCOCC1 | 2 | -8 | 85* | -8 | 9
COc1ccc(N2CCN(C(=O)c3ccc(Br)o3)CC2)cc1 | -10 | 42* | -2 | -4 | 0
